Assay results taken from PubChem BioAssay (NCATS).
Results filed as inconclusive are left out. A call without a number means that no potency is given here. Unmarked numbers belong to inactive results. Calls of active or inactive are those of the source. Calls come from the whole dose curve; as a rule, active = well fitted curve in the direction sought with a large enough effect; inconclusive = small, poorly fitted or top-dose-only effect, or another doubt; inactive = no such curve, though single readings can be large; an effect the other way counts as inactive or inconclusive.

What was measured:
Hek293T = experiment: Primary qHTS to identify gynecologic anti-cancer compounds using libraries of approved drugs and bioactive compounds (AID 1345084); settings: Gynecologic cancer cell panel viability, ATPlite luminescence, 48 h, control line for the selectivity index; series mostly up to 57.5 µM; note: nearly all actives have a fitted effect of over 55% in size
Outline: (§1)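 Luminescence from the ATPlite ATP-monitoring reagent indicates viable cell number; lower signal means cytotoxicity. Cells received compound 16 h after seeding and were exposed for 48 h across five concentrations.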

JEG-3 = experiment: as above; settings: Gynecologic cancer cell panel viability, ATPlite luminescence, 48 h; series mostly up to 57.5 µM
Outline: as §1

OV90 = experiment: as above; settings: Gynecologic cancer cell panel viability, ATPlite luminescence, 48 h; series mostly up to 57.5 µM
Outline: as §1

PA-1 = experiment: as above; settings: Gynecologic cancer cell panel viability, ATPlite luminescence, 48 h; series mostly up to 57.5 µM
Outline: as §1

SKOV3 = experiment: as above; settings: Gynecologic cancer cell panel viability, ATPlite luminescence, 48 h; series mostly up to 57.5 µM
Outline: as §1

Tov-21-G = experiment: as above; settings: Gynecologic cancer cell panel viability, ATPlite luminescence, 48 h; series mostly up to 57.5 µM
Outline: as §1

Tov112D = experiment: as above; settings: Gynecologic cancer cell panel viability, ATPlite luminescence, 48 h; series mostly up to 57.5 µM
Outline: as §1

[1] = Drug repurposing screens with cells derived from glioblastoma tumor samples (AID 1345199); settings: GBM patient neurospheres viability, ATP luminescence, 48 h; note: nearly all actives have a fitted effect of over 40% in size; note: potency is the fitted concentration of half-maximal effect
Outline: (§2)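 Primary testing used CD133+ neurospheres from four GBM patients, seven concentrations, 48 h exposure and ATP-based viability; confirmation added three slower-growing patient lines.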

astro = experiment: as above; settings: viability, ATP luminescence, 48 h; series mostly up to 45.9 µM
Outline: as §2

[2] = at 45.9 µM (top of the series), tumour line B
[3] = at 45.9 µM (top of the series), tumour line D
[4] = at 46.1 µM (top of the series), tumour line C
[5] = at 20 µM (top of the series), tumour line C
[6] = at 21.2 µM (top of the series), tumour line B
[7] = at 21.2 µM (top of the series), tumour line D
[8] = at 46 µM (top of the series), tumour line A

Row | Compound | Potency (Hek293T) | Potency (JEG-3) | Potency (OV90) | Potency (PA-1) | Potency (SKOV3) | Potency (Tov-21-G) | Potency (Tov112D) | activity, negative = cell killing [1, 2] | activity, negative = cell killing [1, 3] | activity, negative = cell killing [1, 4] | Potency (astro) | activity, negative = cell killing [1, 5] | activity, negative = cell killing [1, 6] | activity, negative = cell killing [1, 7] | Potency ([1]; tumour line B) | activity, negative = cell killing [1, 8] | Potency ([1]; tumour line A)
1 | COc1ccc(C(=O)c2ccccc2)c(O)c1 | inactive | inactive | inactive | inactive | inactive | inactive | inactive | 1.18% | -2.35% | -6.38% | inactive | – | – | – | – | – | –
2 | COc1ccc(S(=O)(=O)N2c3ccc(Cl)cc3[C@@](O)(c3ccccc3Cl)[C@H]2C(=O)N2CCC[C@@H]2C(N)=O)cc1OC | inactive | inactive | inactive | inactive | inactive | inactive | inactive | -16.9% | -6.65% | -27% | inactive | – | – | – | – | – | –
3 | NC(=S)N/N=C/c1cccnc1 | inactive | inactive | inactive | inactive | inactive | inactive | inactive | -6.47% | 0.861% | -3.6% | inactive | – | – | – | – | – | –
4 | O=C(O)c1ccc(S(=O)(=O)N(Cl)Cl)cc1 | inactive | inactive | inactive | inactive | inactive | inactive | inactive | -12% | -8.56% | -26.9% | inactive | – | – | – | – | – | –
5 | CC(C)=CCOc1ccc(/C=C/C(=O)c2ccc(OCC=C(C)C)cc2OCC(=O)O)cc1 | inactive | inactive | inactive | inactive | inactive | inactive | inactive | 16% | -25.2% | -4.09% | 31.6 µM (active) | – | – | – | – | – | –
6 | COP(=O)(OC)OC(c1ccc(Cl)cc1)P(=O)(OC)OC (stereo unspecified) | inactive | inactive | inactive | inactive | inactive | inactive | inactive | -15.7% | -14.1% | -24.8% | inactive | – | – | – | – | – | –
7 | NS(=O)(=O)Cc1noc2ccccc12 | inactive | inactive | inactive | inactive | inactive | inactive | inactive | -12.5% | -13.1% | 1.44% | inactive | – | – | – | – | – | –
8 | CC(C)Cn1cnc2c1c(=O)n(C)c(=O)n2C | inactive | inactive | inactive | inactive | inactive | inactive | inactive | -4.91% | -3.1% | -1.11% | inactive | – | – | – | – | – | –
9 | Cc1cn([C@H]2C[C@H](F)[C@@H](CO)O2)c(=O)[nH]c1=O | inactive | inactive | inactive | inactive | inactive | inactive | inactive | -16.6% | -21.3% | -27% | inactive | – | – | – | – | – | –
10 | C=CCN1CCc2nc(N)sc2CC1 | inactive | inactive | inactive | inactive | inactive | inactive | inactive | -26.9% | -19.4% | -3.6% | inactive | – | – | – | – | – | –
11 | CN(C)CCN1C(=O)c2ccccc2N(C)c2ccccc21 | inactive | inactive | inactive | inactive | inactive | inactive | inactive | -10.1% | -18.4% | 4.2% | inactive | – | – | – | – | – | –
12 | CCOC(=O)[C@H](CCc1ccccc1)N[C@@H](C)C(=O)N1[C@H](C(=O)O)C[C@@H]2CCC[C@@H]21 | inactive | inactive | inactive | inactive | inactive | inactive | inactive | -17.1% | 6.01% | -13.2% | inactive | – | – | – | – | – | –
13 | CO[C@]12C[C@@H](COC(=O)c3cncc(Br)c3)CN(C)[C@@H]1Cc1cn(C)c3cccc2c13 | inactive | inactive | inactive | inactive | inactive | inactive | inactive | -27.1% | -16.6% | -7.09% | inactive | – | – | – | – | – | –
14 | CN(C)CCOC(=O)C(c1ccccc1)C1(O)CCCC1 (stereo unspecified) | inactive | inactive | inactive | inactive | inactive | inactive | inactive | -2.94% | -18.8% | -22.9% | inactive | – | – | – | – | – | –
15 | CCCCN1C[C@H](O)[C@@H](O)[C@H](O)[C@H]1CO | inactive | inactive | inactive | inactive | inactive | inactive | inactive | -11.2% | -2.4% | -21.4% | inactive | – | – | – | – | – | –
16 | CC(C(=O)O)c1cccc(Oc2ccccc2)c1 (stereo unspecified) | inactive | inactive | inactive | inactive | inactive | inactive | inactive | – | – | – | inactive | 4.85% | -4.71% | -19.7% | – | – | –
17 | C[N+]1(C)CCC(=C(c2ccccc2)c2ccccc2)CC1 | inactive | inactive | inactive | inactive | inactive | inactive | inactive | – | – | – | inactive | 3.13% | -8.97% | 4.56% | – | – | –
18 | CCOC(=O)c1ccc(N)cc1 | inactive | inactive | inactive | inactive | inactive | inactive | inactive | – | – | – | inactive | – | – | -25.1% | 14.1 µM (active) | – | –
19 | NC1CCN(c2nc3c(cc2F)c(=O)c(C(=O)O)cn3-c2ccc(F)cc2F)C1 (stereo unspecified) | inactive | inactive | inactive | inactive | inactive | inactive | inactive | -3.86% | -30% | – | inactive | – | – | – | – | -29.1% | –
20 | COc1ccc(C(=O)c2ccccc2O)c(O)c1 | inactive | inactive | inactive | inactive | inactive | inactive | inactive | – | – | – | inactive | -19.6% | 4.62% | -15.3% | – | – | –
21 | CC(C)(C)CC(C)(C)c1ccc(O)c(-n2nc3ccccc3n2)c1 | inactive | inactive | inactive | inactive | inactive | inactive | inactive | – | – | – | inactive | – | – | – | – | – | –
22 | C[C@]12CCC(=O)C=C1C=C[C@@H]1[C@@H]2CC[C@@]2(C)[C@H]1CC[C@@]21CCC(=O)O1 | inactive | inactive | inactive | inactive | inactive | inactive | inactive | -20% | – | – | inactive | – | – | – | – | – | –
23 | CC(C)CCCC(C)N (stereo unspecified) | inactive | inactive | inactive | inactive | inactive | inactive | – | -9.11% | -4% | -27% | inactive | – | – | – | – | -26.4% | –
24 | CCCCCCCCCCC[C@@H](C[C@@H]1OC(=O)[C@H]1CCCCCC)OC(=O)[C@H](CC(C)C)NC=O | inactive | inactive | inactive | inactive | inactive | inactive | inactive | – | -23% | – | 22.4 µM (active) | – | – | – | – | – | 10 µM (active)
25 | OC(C#CCN1CCCC1)(c1ccccc1)c1ccccc1 | inactive | inactive | inactive | inactive | inactive | inactive | inactive | -17.2% | – | -29.1% | inactive | – | – | – | – | – | 11.2 µM (active)
26 | C/C=C/c1ccc(O)c(OC)c1 | inactive | inactive | inactive | inactive | inactive | inactive | inactive | -4.55% | -0.156% | -3.58% | inactive | – | – | – | – | – | –
27 | CCCCC(CC)COC(=O)c1ccc(N(C)C)cc1 (stereo unspecified) | inactive | inactive | inactive | inactive | inactive | inactive | inactive | -7.11% | -11.8% | -2.69% | inactive | – | – | – | – | – | –
28 | O=C1OC2(c3ccccc31)c1cc(Br)c(O)c(Br)c1Oc1c2cc(Br)c(O)c1Br | inactive | inactive | inactive | inactive | inactive | inactive | inactive | -12.6% | -6.67% | -34.7% | inactive | – | – | – | – | – | –
